ELG1 DNA repair: ELG1-dependent DNA repair inhibition | HEK293T ELG1-luciferase reporter, luminescence, 16 h; DNA damage induced by 5-fluorouridine | Potency, µM (top dose mostly 46.1 µM), inactives show at the top dose activity change, negative = inhibition, most hits filed as inhibitors | hit rate 2.3% among 330,000; also: % is scaled to controls: 0 for no effect and ±100 for the full control effect; nearly all actives have a fitted effect of over 55% in size
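HEK293T cells expressing luciferase-tagged ELG1 (2,000/well) received 5-Fluorouridine plus compound or DMSO for 16 hr at 37 °C. Luciferase was read by ONE-Glo luminescence after 30 min at room temperature.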
SW480 rereplic: inducers of DNA re-replication in SW480 colon cancer cells | SW480 DNA re-replication, Hoechst DNA content imaging, 48 h | Potency, µM (titrated, usually from 46.1 µM), without a hit: top-dose re-replication activation, hits mostly activators | hit rate 1.8% among 340,000 | AID 624297; also: % of control where 0% means no effect; nearly all actives have a fitted effect of over 55% in size
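Image-based read-out: total Hoechst fluorescence of nuclei (405 nm excitation, 500-530 nm emission), with hits raising the fraction of high-intensity nuclei. SW480 colon cells incubated 48 hr with compounds at 37 C.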
KB-3-1 tox: kills parental KB-3-1 adenocarcinoma cells | KB-3-1 viability, CellTiter-Glo ATP luminescence, 72 h | Potency, µM (top dose mostly 46.1 µM), usual class: cytotoxic | hit rate 1.4% among 400,000 | AID 1347075; also: % is scaled to controls: 0 for no effect and ±100 for the full control effect; nearly all actives have a fitted effect of over 60% in size
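Screening of KB-3-1 cells (DMEM, 10% FBS, phenol-red free) ran from lowest to highest compound concentration; after 72 h at 37 °C viability was read luminescently and curves fitted.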
MCF10A rereplic: induces DNA re-replication in MCF 10a normal breast cells; hit rate 2.9% among 350,000; MCF 10A DNA re-replication, Hoechst nuclear intensity, 48 h; Potency, µM (titrated, usually from 46.1 µM), without a hit: at the top dose activity, positive = re-replication, actives largely listed as activators; also: % of control where 0% means no effect; nearly all actives have a fitted effect of over 50% in size
KB-V1 MDR tox: KB-V1 MDR subline cytotoxicity. hit rate 3.4% among 400,000. Potency, µM (top dose mostly 46.1 µM), hits mostly cytotoxic. KB-V1 MDR cells viability, CellTiter-Glo, 72 h; also: % is scaled to controls: 0 for no effect and ±100 for the full control effect; nearly all actives have a fitted effect of over 60% in size
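Drug-selected KB-V1 cells, grown in DMEM lacking phenol red with 10% FBS, receive compound titrations; after three days at 37 degrees C, surviving cell ATP is quantified by CellTiter-Glo luminescence and responses normalized and curve-fitted.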
An asterisk follows results filed as active. Hits are enriched below; roughly 8.1% of the tested compounds scored in any of these assays. Calls follow the shape of the dose curve; as a rule, active = well fitted curve in the direction sought with a large enough effect; inconclusive = small, poorly fitted or top-dose-only effect, or another doubt; inactive = no such curve, though single readings can be large; an effect the other way counts as inactive or inconclusive. Potency is read from the fitted curve at half-maximal effect.

For Cn1nc(C(F)(F)F)c(C(=O)Nc2ccc(F)cc2F)c1Sc1cccc(Cl)c1 the results were ELG1 DNA repair -11.5%, SW480 rereplic inconclusive, KB-3-1 tox inactive, MCF10A rereplic inconclusive and KB-V1 MDR tox 16.4µM*.
CCc1ccc2oc(-c3ccc(OC)cc3)cc(=Nc3c(C)n(C)n(-c4ccccc4)c3=O)c2c1 was read as ELG1 DNA repair inconclusive, SW480 rereplic -55.5%, KB-3-1 tox inconclusive, MCF10A rereplic inconclusive and KB-V1 MDR tox 9.2µM*.
Screening O=[N+]([O-])c1ccc2nc(CO)[nH]c2c1 returned KB-3-1 tox inactive and KB-V1 MDR tox inactive.
COc1ccc2nc(SCC(=O)NC3CCCC3)c(C)cc2c1 was read as ELG1 DNA repair -20.0%, SW480 rereplic inconclusive, KB-3-1 tox 7.31µM*, MCF10A rereplic 8.2µM* and KB-V1 MDR tox inconclusive.
For C=CCN(CC=C)S(=O)(=O)c1ccc2nc(NC(=O)C(C)C)sc2c1 the results were ELG1 DNA repair inconclusive, SW480 rereplic inconclusive, KB-3-1 tox 3.66µM*, MCF10A rereplic 8.2µM* and KB-V1 MDR tox inconclusive.
`COc1cccc(CNC(=O)c2sc3nc(C)cc(C)c3c2-n2cccc2)c1OC` gave KB-3-1 tox inactive and KB-V1 MDR tox inconclusive.
Screening CCN(CC)S(=O)(=O)c1ccc2[nH]c(=O)cc(C(=O)Nc3ccc(C)c(S(=O)(=O)N(CC)CC)c3)c2c1 returned ELG1 DNA repair 18.4µM*, SW480 rereplic 1.6%, KB-3-1 tox inactive, MCF10A rereplic 12.8% and KB-V1 MDR tox inactive.
For CCCSc1nnc(NC(=O)Nc2ccc(F)cc2)s1 the results were ELG1 DNA repair 17.9%, SW480 rereplic 5.3%, KB-3-1 tox 25.9µM*, MCF10A rereplic inconclusive and KB-V1 MDR tox inconclusive.
Screening O=c1c2[nH]c3ccccc3c2ncn1C1CCCCC1 returned ELG1 DNA repair inconclusive, SW480 rereplic 4.7%, KB-3-1 tox inactive, MCF10A rereplic 8.7% and KB-V1 MDR tox inactive.
CN(C)c1cccc(-c2cnc(N3CCC(c4ncc[nH]4)CC3)s2)c1 was read as KB-3-1 tox inactive and KB-V1 MDR tox inactive.
COC(=O)[C@H]1C[C@H](OC(=O)Nc2c(C)noc2C)[C@@]2(O)CN(S(=O)(=O)c3ccc(C)cc3)CC2[C@H]1C(=O)OC (stereo not given in full) was read as KB-3-1 tox inactive and KB-V1 MDR tox inactive.
`CC(C)(O)CN(C(=O)C(c1ccccc1)c1ccccc1)C1CCCCC1` gave SW480 rereplic 11.5%, KB-3-1 tox inactive, MCF10A rereplic 4.6% and KB-V1 MDR tox 13µM*.
For CCOC(=O)C1=C(C)N(C[C@@H]2CC[C@@H](Cc3ccc(-c4ccccc4)cc3)O2)C(=O)NC1c1ccc(C(F)(F)F)cc1 (stereo not given in full) the results were ELG1 DNA repair 9.2%, SW480 rereplic inconclusive, KB-3-1 tox inactive, MCF10A rereplic -20.3% and KB-V1 MDR tox inactive.
`COC(=O)c1ccccc1NC(=O)c1cccc(COc2ccccc2Cl)c1` gave ELG1 DNA repair inconclusive, SW480 rereplic inconclusive, KB-3-1 tox inconclusive, MCF10A rereplic 2.59µM* and KB-V1 MDR tox inconclusive.
Screening O=C(Cn1cnc2ccccc21)OCC(=O)N1CCCCC1 returned ELG1 DNA repair 4.4%, SW480 rereplic -0.3%, KB-3-1 tox inactive, MCF10A rereplic 1.2% and KB-V1 MDR tox inactive.
For CN(CC(=O)Nc1cccc(F)c1)C(=O)c1cc(-c2ccccc2)nc2ccccc12 the results were ELG1 DNA repair inconclusive, SW480 rereplic 21.5%, KB-3-1 tox inactive, MCF10A rereplic inconclusive and KB-V1 MDR tox inconclusive.
`CCOc1ccc2nc(NC(=O)CSc3nc4c(c(=O)n(C)c(=O)n4C)n3C(C)C)sc2c1` gave ELG1 DNA repair 9.2µM*, SW480 rereplic 4.9%, KB-3-1 tox inconclusive, MCF10A rereplic inconclusive and KB-V1 MDR tox 3.66µM*.
For CC(C)N1C/C(=C/c2ccsc2)C(=O)/C(=C/c2ccsc2)C1 the results were ELG1 DNA repair 18.4µM*, SW480 rereplic 9.2µM*, KB-3-1 tox 14.6µM*, MCF10A rereplic 8.2µM* and KB-V1 MDR tox inconclusive.
`OC(CN1CCCCC1)c1ccccc1` (stereo not given) gave KB-3-1 tox inactive and KB-V1 MDR tox inactive.
CCc1cccc(NC(=O)C2CCN(S(=O)(=O)c3cccc(-c4noc(C)n4)c3)CC2)c1 was read as KB-3-1 tox inactive and KB-V1 MDR tox inactive.
Screening Cc1ccc(C)c(NC(=O)n2ncc3cc(Cl)ccc32)c1 returned KB-3-1 tox inactive and KB-V1 MDR tox inactive.
CCCn1c(=N)c(C(=O)NCC2CCCO2)cc2c(=O)n3cc(C)ccc3nc21 (stereo not given) was read as KB-3-1 tox inactive and KB-V1 MDR tox inactive.
Screening Cc1ccc2nc(SCC(=O)Nc3cccc(S(=O)(=O)N(C)C)c3)[nH]c2c1 returned ELG1 DNA repair inconclusive, SW480 rereplic 0.7%, KB-3-1 tox inactive, MCF10A rereplic inconclusive and KB-V1 MDR tox inconclusive.
For COc1ccc(N(C(=O)CCl)C(C(=O)NC2CCCCC2)c2cccnc2)cc1 (stereo not given) the results were ELG1 DNA repair 20.6µM*, SW480 rereplic inconclusive, KB-3-1 tox 10.3µM*, MCF10A rereplic 18.4µM* and KB-V1 MDR tox 20.6µM*.
For CCN(C1CCCCC1)S(=O)(=O)CCNC(=O)c1ccccc1 the results were ELG1 DNA repair 1.9%, SW480 rereplic -5.0%, KB-3-1 tox inactive, MCF10A rereplic -1.2% and KB-V1 MDR tox 4.11µM*.
`CCn1c(SCc2cc(=O)[nH]c3ccccc23)nc2c1c(=O)n(C)c(=O)n2C` gave SW480 rereplic -12.7%, KB-3-1 tox inactive, MCF10A rereplic 4.2% and KB-V1 MDR tox 16.4µM*.
`CCCCn1c(=S)[nH]c2cc(S(=O)(=O)N3CCOCC3)ccc21` gave ELG1 DNA repair 0.0%, SW480 rereplic -7.4%, KB-3-1 tox inactive, MCF10A rereplic -2.7% and KB-V1 MDR tox inactive.

Screening data (PubChem BioAssay)
